In the supplement of paper PMC6897291:

Tested on: RIVA
Assay: growth inhibition by drug alone (1 - RLU/untreated control) (fraction); higher = stronger inhibition
Conditions: 177Lu-lilotomab satetraxetan 0 ug/ml
Experimental: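 RIVA (RI-1) ABC-DLBCL cells were pretreated or not for 18 h with 0.5 ug/ml 177Lu-lilotomab satetraxetan (600 MBq/mg), washed and seeded (3000 cells/well) on 384-well plates pre-printed with the Selleck Cambridge Cancer Compound library. Viability was read by RealTime-Glo luminescence on days 3-6 after seeding. Effect = 1 - RLU/mean RLU of the 48 untreated no-drug control wells per plate; Bliss score = (M-E)/(1-Fa).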

| Compound | growth inhibition by drug alone (10 nM, time (day): 3) | growth inhibition by drug alone (10 nM, time (day): 4) | growth inhibition by drug alone (10 nM, time (day): 5) | growth inhibition by drug alone (10 nM, time (day): 6) | growth inhibition by drug alone (100 nM, time (day): 3) | growth inhibition by drug alone (100 nM, time (day): 4) | growth inhibition by drug alone (100 nM, time (day): 5) | growth inhibition by drug alone (100 nM, time (day): 6) |
| --- | --- | --- | --- | --- | --- | --- | --- | --- |
| O=C(NC1CCNCC1)c1n[nH]cc1NC(=O)c1c(Cl)cccc1Cl | 0.0833 | 0.0499 | 0.00549 | -0.171 | -0.131 | -0.1 | -0.185 | -0.425 |
| CCCCc1nc2cc(/C=C/C(=O)NO)ccc2n1CCN(CC)CC [SB939 (Pracinostat)] | 0.107 | 0.0736 | 0.0778 | 0.0437 | 0.513 | 0.435 | 0.418 | 0.353 |
| CC(C)c1ccc(Cn2ccc3c4c(N)nc(NC5CC5)nc4ccc32)cc1 | 0.0749 | 0.155 | 0.0828 | -0.0413 | 0.639 | 0.486 | 0.491 | 0.444 |
| CC(=O)Nc1nc(C)c(-c2ccc(Cl)c(S(=O)(=O)NCCO)c2)s1 | 0.0212 | 0.026 | -0.0187 | -0.271 | -0.0771 | -0.0663 | -0.1 | -0.193 |
| Cn1c(=O)c(F)c(Nc2ccc(I)cc2F)c2c(=O)n(C[C@@H](O)CO)cnc21 | 0.0885 | 0.0594 | -0.0237 | -0.205 | -0.0966 | -0.077 | -0.161 | -0.342 |
